Test results taken from PubChem BioAssay (Tox21).
Where “and” joins values, the source holds several entries; their conditions need not be identical. Identical values can stand only once. Results filed as inconclusive are left out. A call without a number means that no potency is given here. Calls of active or inactive are those of the source. Calls follow the shape of the dose curve; as a rule, active = well fitted curve in the direction sought with a large enough effect in the repeat runs; inconclusive = weak or mixed curves; inactive = no such curve, though single readings can be large; an effect the other way counts as inactive or inconclusive.

Test: Human pregnane X receptor (PXR) small molecule agonists, qHTS cell viability counter screen (AID 1346977); also: nearly all actives have a fitted effect of over 50% in size; also: potency is read from the fitted curve at half-maximal effect
Conditions: PXR-Luc HepG2 viability, CellTiter-Fluor, 24 h; series mostly up to 92.4 µM
Summary of the method: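 Viability counter screen: CellTiter-Fluor signal in PXR-Luc HepG2 cells, 24hr compound exposure, 37C, 5% CO2.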

Structure (SMILES)	Potency
C=C(Cl)Cl	inactive
CCOC(=O)c1cn2nc(OP(=S)(OCC)OCC)cc2nc1C	inactive
O=C(O)C(F)(F)C(F)(F)C(F)(F)C(F)(F)C(F)(F)F	inactive
O=C(O)c1ccc(=O)[nH]c1	inactive
O=C(O)C(Cl)(Cl)Br	inactive
CC(=O)NNc1ccccc1	inactive
CC(Oc1cc(Cl)c(Cl)cc1Cl)C(=O)O (configuration not stated)	inactive
C=CC(C)(CCC=C(C)C)OC(=O)c1ccccc1N (configuration not stated)	inactive
O=C(CCl)CCl	inactive
CCCCC(CC)COC(=O)c1c(Br)c(Br)c(Br)c(Br)c1C(=O)OCC(CC)CCCC (configuration not stated)	inactive
O=C(Cl)OCCOCCOC(=O)Cl	inactive
Cc1ncc(C[n+]2csc(CCO)c2C)c(N)n1	inactive
N#CC(C#N)=Cc1ccc(O)c(O)c1	inactive
NCCc1cc(O)c(O)cc1O	inactive
O=[N+]([O-])/C=C/c1ccccc1	24.7 µM (active) and 19.3 µM (active)
CNC(=O)Oc1cccc(N=CN(C)C)c1	inactive
O=[N+]([O-])c1cc(Cl)c(Cl)cc1Cl	inactive
CCCCCCCCCCCC[N+](C)(C)CCOc1ccccc1	61.1 µM (active)
COC(=O)Cc1ccccc1	inactive
O=C(N[C@H]1CN2CCC1CC2)c1ccc2c(c1)OCCO2	inactive
CCCCC#N	inactive
ClCc1ccccc1Cl	inactive
CC(C)(C#N)C(C)(C)C#N	inactive
COc1ccc(C(=O)c2c(C)n(CCN3CCOCC3)c3ccccc23)cc1	inactive
C=CCOC(=O)C(C)(C)OC(=O)c1cc(-n2c(=O)cc(C(F)(F)F)n(C)c2=O)ccc1Cl	inactive
CC(CC(C(N)=O)(c1ccccc1)c1ccccc1)N(C)C (configuration not stated)	inactive

Test: Caspase-3/7 induction in HepG2 cells by small molecules, qHTS assay (AID 1346978); also: nearly all actives have a fitted effect of over 15% in size
Conditions: HepG2 caspase-3/7 activation, Caspase-Glo luminescence, 17 h; series mostly up to 92.4 µM
Summary of the method: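 Caspase-3/7 induction was measured by Caspase-Glo 3/7 luminescence (30 min, room temperature) after a 17 hr compound exposure of wild-type HepG2 cells seeded at 2,000 per well and pre-incubated 5 hr.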

Structure (SMILES)	Potency	caspase activation
C=C(Cl)Cl	inactive	
CCOC(=O)c1cn2nc(OP(=S)(OCC)OCC)cc2nc1C	inactive	
O=C(O)C(F)(F)C(F)(F)C(F)(F)C(F)(F)C(F)(F)F	inactive	
O=C(O)c1ccc(=O)[nH]c1	inactive	
O=C(O)C(Cl)(Cl)Br	inactive	
Cc1nc2ccccc2c(=O)n1-c1ccccc1Cl	inactive	
CC(=O)NNc1ccccc1	inactive	
CC(Oc1cc(Cl)c(Cl)cc1Cl)C(=O)O (configuration not stated)	inactive	
N#CC(C#N)=C(C#N)C#N	inactive	
C=CC(C)(CCC=C(C)C)OC(=O)c1ccccc1N (configuration not stated)	inactive	
COc1cc(CC(C)N)c(OC)cc1Br (configuration not stated)	inactive	
O=C(CCl)CCl	inactive	
CCCCC(CC)COC(=O)c1c(Br)c(Br)c(Br)c(Br)c1C(=O)OCC(CC)CCCC (configuration not stated)	inactive	
O=P(OCC(Br)CBr)(OCC(Br)CBr)OCC(Br)CBr (configuration not stated)	inactive	
O=C(Cl)OCCOCCOC(=O)Cl	inactive	
Cc1ncc(C[n+]2csc(CCO)c2C)c(N)n1	inactive	
N#CC(C#N)=Cc1ccc(O)c(O)c1	inactive	
COc1ccc2c(c1OC)C(=O)O[C@H]2[C@@H]1c2cc3c(cc2CCN1C)OCO3	inactive	
CC(C)(C)N(NC(=O)c1ccc(Cl)cc1)C(=O)c1ccccc1	inactive	

Structure (SMILES)	Potency	caspase activation
NCCc1cc(O)c(O)cc1O	inactive	
C[Si](Cn1cncn1)(c1ccc(F)cc1)c1ccc(F)cc1	inactive	
COc1cc(C[C@@H](C)N)c(OC)cc1Br	inactive	
C[C@H]1[C@@H]2Cc3ccc(O)cc3[C@@]1(C)CCN2C	inactive	
CNC(=O)Oc1cccc(N=CN(C)C)c1	inactive	
O=[N+]([O-])c1cc(Cl)c(Cl)cc1Cl	inactive	
CCOC(C(=O)OCCN(C)C)(c1ccccc1)c1ccccc1	inactive	
COC(=O)Cc1ccccc1	inactive	
O=C(N[C@H]1CN2CCC1CC2)c1ccc2c(c1)OCCO2	inactive	
CCCCC#N	inactive	
ClCc1ccccc1Cl	inactive	
CC(C)(C#N)C(C)(C)C#N	inactive	
COc1ccc(C(=O)c2c(C)n(CCN3CCOCC3)c3ccccc23)cc1	inactive	
Nc1c(Br)cc(Br)c2c1C(=O)c1ccccc1C2=O		0.187% [at 19 µM] (inactive)
C=CCOC(=O)C(C)(C)OC(=O)c1cc(-n2c(=O)cc(C(F)(F)F)n(C)c2=O)ccc1Cl	inactive	
CC(CC(C(N)=O)(c1ccccc1)c1ccccc1)N(C)C (configuration not stated)	inactive	
O=C(NCNC(=O)NC1C(=O)NC(=O)N1CO)NC1C(=O)NC(=O)N1CO (configuration not stated)	inactive	
CC(C)(C)NCC(O)c1cc(Cl)c(N)c(C(F)(F)F)c1 (configuration not stated)	inactive	

Test: Caspase-3/7 induction in CHO-K1 cells by small molecules, qHTS cell viability counter screen (AID 1346979); also: nearly all actives have a fitted effect of over 35% in size; also: potency is read from the fitted curve at half-maximal effect
Conditions: CellTiter-Fluor fluorescence, 17 h; series mostly up to 92.4 µM
Summary of the method: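 Viability readout by fluorescence (CellTiter-Fluor) on wild-type CHO-K1 cells exposed for 16hr at 37C and 5% CO2 to compounds delivered in DMSO; reagent incubated 1hr before reading.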

Structure (SMILES)	Potency
O=C(O)C(Cl)(Cl)Br	inactive
Cc1nc2ccccc2c(=O)n1-c1ccccc1Cl	26.7 µM (active)
CC(Oc1cc(Cl)c(Cl)cc1Cl)C(=O)O (configuration not stated)	inactive
C=CC(C)(CCC=C(C)C)OC(=O)c1ccccc1N (configuration not stated)	inactive
COc1cc(CC(C)N)c(OC)cc1Br (configuration not stated)	inactive
O=C(CCl)CCl	50.3 µM (active) and 30.6 µM (active)
CCCCC(CC)COC(=O)c1c(Br)c(Br)c(Br)c(Br)c1C(=O)OCC(CC)CCCC (configuration not stated)	inactive
O=P(OCC(Br)CBr)(OCC(Br)CBr)OCC(Br)CBr (configuration not stated)	69.5 µM (active)
Cc1ncc(C[n+]2csc(CCO)c2C)c(N)n1	inactive
COc1ccc2c(c1OC)C(=O)O[C@H]2[C@@H]1c2cc3c(cc2CCN1C)OCO3	11.9 µM (active)
CC(C)(C)N(NC(=O)c1ccc(Cl)cc1)C(=O)c1ccccc1	12.1 µM (active)
COc1cc(C[C@@H](C)N)c(OC)cc1Br	inactive
C[C@H]1[C@@H]2Cc3ccc(O)cc3[C@@]1(C)CCN2C	inactive
O=[N+]([O-])/C=C/c1ccccc1	6.97 µM (active) and 12.2 µM (active)
O=[N+]([O-])c1cc(Cl)c(Cl)cc1Cl	inactive
CCOC(C(=O)OCCN(C)C)(c1ccccc1)c1ccccc1	inactive
CCCCCCCCCCCC[N+](C)(C)CCOc1ccccc1	43.3 µM (active)
COC(=O)Cc1ccccc1	inactive
O=C(N[C@H]1CN2CCC1CC2)c1ccc2c(c1)OCCO2	inactive
CCCCC#N	inactive
ClCc1ccccc1Cl	inactive
Nc1c(Br)cc(Br)c2c1C(=O)c1ccccc1C2=O	14.5 µM (active)
CC(CC(C(N)=O)(c1ccccc1)c1ccccc1)N(C)C (configuration not stated)	inactive
O=C(NCNC(=O)NC1C(=O)NC(=O)N1CO)NC1C(=O)NC(=O)N1CO (configuration not stated)	inactive
